# Compound activity: PubChem, several laboratories
# Most compounds without a hit are left out; they make up all but 3.9% or so of the library.
# Bead autofluor: counter-screen for toxin protease inhibitors: compound fluorescence; compound autofluorescence counterscreen, microsphere flow cytometry; hits give high values; AID 624483; fluorescence intensity (test concentration not listed); actives 3.1% (n = 360,000); in the data active = fluorescence intensity above about 16000; inconclusive = no clear call, values can overlap the other calls
# Anthrax LF prot: anthrax lethal factor protease inhibition; P15917; multiplex microsphere protease cleavage assay, LF; inhibition, % at 10 µM; actives 0.12% (n = 360,000); also: plate controls were buffer without enzyme for full effect and enzyme alone for no effect
# Target sequence (P15917 whole entry, looked up): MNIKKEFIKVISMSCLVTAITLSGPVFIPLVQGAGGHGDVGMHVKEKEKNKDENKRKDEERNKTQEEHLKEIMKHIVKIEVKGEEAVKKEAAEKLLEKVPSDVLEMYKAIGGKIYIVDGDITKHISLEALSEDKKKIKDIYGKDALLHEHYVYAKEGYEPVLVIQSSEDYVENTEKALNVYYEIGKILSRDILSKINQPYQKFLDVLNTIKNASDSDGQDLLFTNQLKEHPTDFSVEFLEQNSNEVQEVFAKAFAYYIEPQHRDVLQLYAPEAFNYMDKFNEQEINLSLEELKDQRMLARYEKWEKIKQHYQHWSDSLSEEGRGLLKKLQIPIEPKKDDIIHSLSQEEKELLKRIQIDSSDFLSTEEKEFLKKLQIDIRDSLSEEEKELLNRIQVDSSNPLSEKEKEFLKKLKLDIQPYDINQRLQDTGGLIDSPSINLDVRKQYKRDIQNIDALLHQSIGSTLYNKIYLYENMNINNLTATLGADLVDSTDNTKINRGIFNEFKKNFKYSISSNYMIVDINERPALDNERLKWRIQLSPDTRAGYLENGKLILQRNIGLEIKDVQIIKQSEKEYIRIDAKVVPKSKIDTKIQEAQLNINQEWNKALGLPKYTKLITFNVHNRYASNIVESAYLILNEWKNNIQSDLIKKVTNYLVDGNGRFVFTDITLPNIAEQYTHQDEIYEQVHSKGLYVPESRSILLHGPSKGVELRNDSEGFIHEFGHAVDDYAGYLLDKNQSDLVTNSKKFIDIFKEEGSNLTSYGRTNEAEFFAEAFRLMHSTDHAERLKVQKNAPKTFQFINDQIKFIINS
# 3CLpro inhibitor: SARS-CoV 3CLpro protease inhibition. P0C6X7. recombinant SARS-CoV 3CLpro, quenched FRET peptide cleavage. inhibition, % at 6 µM. actives 0.14% (n = 290,000); in the data active = inhibition above about 12%
# BoNT F protease: inhibitors of Botulinum neurotoxin F light chain protease; Multiplex microsphere protease cleavage assay, flow cytometry; inhibition, % at 10 µM; actives 0.22% (n = 360,000); in the data active = inhibition above about 35%, passing the limit was not always enough; inconclusive = no clear call, values can overlap the other calls; also: plate controls were buffer without enzyme for full effect and enzyme alone for no effect
# BoNT A protease: BoNT A light chain protease inhibition; multiplex microsphere protease substrate cleavage, flow cytometry; inhibition, % at 10 µM; actives 0.17% (n = 360,000); AID 588499; also: plate controls were buffer without enzyme for full effect and enzyme alone for no effect
# CCHFV vOTU inh: CCHFV vOTU protease inhibition | Pep-AMC fluorescence | inhibition, % at 11.5 µM | actives 0.55% (n = 370,000) | AID 651958; in the data active = inhibition above about 30%; also: 0% = vehicle wells with enzyme and 100% = no enzyme wells
# Numbers without * were called inactive; u = inconclusive; x = not tested or not shown. Rule as the data show it, unless noted: active = inhibition above about 30%; inconclusive = no clear call, values can overlap the other calls; inactive = below that.
SMILES,Bead autofluor,Anthrax LF prot,3CLpro inhibitor,BoNT F protease,BoNT A protease,CCHFV vOTU inh
Cc1ccccc1-c1nnn(CC(=O)NCc2ccc3c(c2)OCO3)n1,21659*,1,1,0,-2,12
CCOC(=O)C1CCCCN1C(=O)CCc1c(C)nc2cc(-c3ccccc3)nn2c1C (stereo unspecified),4701,0,-2,5,0,-8
CCOC(=O)CC[C@@H]1CC[C@]2(CCCN(C(=O)c3ccco3)C2)O1,x,x,x,x,x,-2
COc1ccccc1CNC(=O)NCCCN1CCN(c2ccc(F)cc2)CC1,x,x,x,x,x,-1
COC(=O)[C@]1(CNS(=O)(=O)C2CC2)CC(=O)N(C)[C@@H]1c1ccccc1,x,x,x,x,x,2
O=C(CN1C(=O)COc2ccccc21)N1CCCc2ccccc21,22767*,0,4,-7,-7,x
O=C(N[C@H](C(=O)N1CCC[C@H]1C(=O)NC1CCCC1)C1CCCCC1)c1cccs1,x,x,x,x,x,-12
COc1cccc(-c2[nH]nc3c2C(c2ccoc2)C(C#N)=C(N)O3)c1 (stereo unspecified),21204*,0,1,2,u,13
COC(=O)C(C)Sc1nnc(-c2ccncc2)o1 (stereo unspecified),21757*,-5,-1,-2,u,4
COc1ccc(CCNC(=O)C(C(=O)c2ccc(F)cc2)n2ccccc2=O)cc1OC (stereo unspecified),2608,1,1,-3,0,-8
CC(C)Oc1cccc(-c2cc(C(=O)N3CCN(c4ncccn4)CC3)c3ccccc3n2)c1,23367*,-3,1,-3,u,8
Cc1cc(NC(=O)c2cccnc2)ccc1NC(=O)c1ccco1,22536*,-2,5,0,0,-2
O=C(Nc1ccc2c(c1)oc1ccccc12)c1ccncc1,16791*,-3,1,-4,-1,2
COc1ccc(N(C(=O)C(C)C)S(=O)(=O)c2ccc(Cl)cc2)cc1,16342*,-2,-1,2,0,-8
CS(=O)(=O)Nc1cccc(C2=NN(C(=O)CCC(=O)O)C(c3cccs3)C2)c1 (stereo unspecified),2951,22,-2,4,0,-2
Cc1ccc2nc(-c3ccccc3)cc(C(=O)N3CCc4ccccc4C3)c2c1,23070*,2,8,5,u,-7
O=C(NCCCN1CCOCC1)c1ccc(CNS(=O)(=O)c2ccc(F)cc2)cc1,16290*,2,4,0,u,-8
Cc1ccccc1C(=O)Oc1ccc(Br)cc1C(=S)N1CCCC1,22492*,-2,4,-2,u,-2
CCCCCCCCNC(=O)C1CSCCS(=O)(=O)N1Cc1ccccc1 (stereo unspecified),x,x,x,x,x,11
CCn1c(=O)cc(SCC(=O)NCCN2CCN(Cc3ccccc3)CC2)c2ccccc21,22769*,-4,1,0,u,-12
FC(F)(F)c1ccccc1Cn1ccc2ccc(-c3ccc4ccn(Cc5ccccc5C(F)(F)F)c4c3)cc21,x,x,x,x,x,8
Cc1ccc(S(=O)(=O)N2CC3=C(c4ccccc4)CC4(C)C(=O)C(C)(C)CC4=C3C2)cc1 (stereo unspecified),x,x,x,x,x,-1
Cc1csc(NC(=O)C2CCCO2)n1 (stereo unspecified),21132*,-1,-1,4,3,11
NC1=NC(=O)C(=Cc2ccccc2)S1,2815,3,x,0,0,10
CCN(CC)S(=O)(=O)c1cccc(C(=O)Nc2cc(C)cc(C)c2)c1,3498,0,4,17,1,-3
SMILES,Bead autofluor,Anthrax LF prot,3CLpro inhibitor,BoNT F protease,BoNT A protease,CCHFV vOTU inh
Cc1cc(NC(=O)CSc2nc3cc(Cl)ccc3s2)no1,3414,-1,-1,-4,-1,0
Cc1cccc2[nH]c3c(N4CCN(C(=O)c5ccco5)CC4)ncnc3c12,24618*,-3,-5,-8,-3,x
O=C(c1ccccc1C(F)(F)F)N1CCC(Oc2cccnc2)CC1,x,x,x,x,x,-8
Cc1n[nH]c(C)c1S(=O)(=O)NCCc1ccccc1,x,x,x,x,x,2
CCCC(C(=O)OCC)P(=O)(c1ccccc1)c1ccccc1 (stereo unspecified),23167*,-3,0,1,u,-12
O=C(Nc1ccc(F)cc1)OCc1cn(Cc2ccccc2F)nn1,x,x,x,x,x,-4
CCCCn1cnc2cc(NCc3cccc(OC)c3O)ccc21,20423*,-5,-1,-8,u,-5
COCCN=C1Sc2ccccc2[C@@H]2C[C@H]3[C@H](CON3C)CN12,x,x,x,x,x,-7
O=C(Nc1cccc2ncccc12)c1ccc([N+](=O)[O-])o1,3601,-8,0,3,0,19
CCCOc1ccc2c(=O)c(N3C(=O)c4ccccc4C3=O)c(C)oc2c1,20166*,-4,0,-1,0,-4
CCc1cc(N2CCOCC2)cc2c1[nH]c1ccccc12,17063*,-10,0,8,8,-56
CCOC(=O)c1cccnc1SCC(=O)Nc1ccc(C)cc1,3938,0,6,-5,0,-9
CC(=O)C1=C(C)N(Cc2ccc(F)cc2)C(=S)NC1c1cccc(F)c1 (stereo unspecified),x,x,x,x,x,3
COC(=O)CN1C(=O)C(C)(C)Oc2ccc(C(=O)NC3CC3)cc21,22838*,0,-1,-3,u,-3
Cn1nc(C(C)(C)C)cc1C(=O)NCc1ccc(N2CCCC2=O)cc1,23561*,-4,2,0,u,-4
O=C(NCC(F)(F)F)Nc1ncccn1,4093,0,1,-12,0,1
CCS(=O)(=O)c1ccc(O)c(NC(=O)COc2ccccc2)c1,11012,-1,-1,2,0,4
CN(C)S(=O)(=O)c1cccc(-n2sc3ccccc3c2=O)c1,5640,-6,-4,-1,33*,-2
COc1cc(NC(=O)C2CC(=O)NC3=C2C(=O)CCC3)cc(OC)c1 (stereo unspecified),20659*,-5,1,-3,-2,-12
CCOc1ccccc1N(C)C(=O)c1cc2c(=O)n(CC)c3ccccc3c2s1,3097,2,0,4,0,10
c1ccc(Cn2c(SCC3CCC3)nnc2-c2cccnc2)cc1,x,x,x,x,x,-3
COc1ccc(C(=O)CSc2nnc(-c3cccc(Cl)c3)n2Cc2ccco2)cc1,x,x,x,x,x,8
Cc1ccccc1N(CC(=O)NCC1CCCO1)C(=O)C1(C)CC(=O)N=C2C=CC=CN21 (stereo unspecified),23341*,-2,2,0,0,-84
